Source: PubChem BioAssay (NCI)
This is part of a sample that, as a whole, favours compounds with a hit. Of some 83,000 tested, about 20% had one in any assay.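 The endpoint reported here, percent growth, reads 100 for growth as untreated, 0 for no net growth and -100 for all cells dead.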 The source made the active and inactive calls. Rule for the calls: active = growth percent below 10; inactive = the rest.

system: NCI-H23 lung; assay: NCI-60 one-dose screen, 48 h (100 = growth as untreated, 0 = no growth, -100 = all killed); settings: 10 µM unless noted

| SMILES | growth |
| --- | --- |
| COc1cc(NC(=O)CSc2nc3ccc(Cl)cc3c(=O)n2-c2ccc(F)cc2)cc(OC)c1OC | 85.2% (inactive) |
| Cc1ccc(C(=O)Nc2ccc(CN3CCN(C)CC3)c(C(F)(F)F)c2)cc1C#Cc1cnc(N)c2ccc(F)cc12 | -77.3% (active) |
| FC(F)(F)c1cccc(-c2[nH]ncc2-c2nnnn2-c2ccccc2)c1 | 73.9% (inactive) |
| COc1cc(CCNc2cnc3cc(N)cc(N)c3n2)cc(OC)c1 | 107% (inactive) |
| CCOC(=O)CNS(=O)(=O)CC(=O)c1ccccc1 | 101% (inactive) |
| O=C(Nc1ccc(Cl)cn1)C1(c2ccccc2)CCCCC1 | 114% (inactive) |
| Brc1c(-c2ccncc2)nc2n1CCS2 | 113% (inactive) |
| O=C(Nc1cccc(Cn2c(=O)[nH]c3ccc(Oc4ncccn4)cc3c2=O)c1)c1ccc(Cl)cc1 | 46.9% (inactive) |
| CC(=O)c1cc(Nc2cc(C)nc(N)n2)cc(C(C)=O)c1 | 83.2% (inactive) |
| O=C(Nc1cccc(Cn2c(=O)[nH]c3ccc(Oc4ncccn4)cc3c2=O)c1)c1cc(Cl)cc(Cl)c1 | 74.1% (inactive) |
| C=C1CCC2C3(C)COC(c4ccccc4)OC3CCC2(C)C1C/C=C1/C(=O)OCC1O (stereo not given) | 87.2% (inactive) |
| CC(C)(C)OC(=O)N1C/C(=C\c2ccccc2)C(=O)/C(=C/c2ccccc2)C1 | 103% (inactive) |
| Nc1cc(N)c2nc(-c3ccccc3)c(NCCc3ccc(Cl)c(Cl)c3)nc2c1 | -63.9% (active) |
| O=C(Nn1cnc2ccccc21)N1CCCC1 | 111% (inactive) |
| O=C(Nc1cccc(Cn2c(=O)[nH]c3ccc(Oc4ncccn4)cc3c2=O)c1)c1cccc(F)c1 | 82.2% (inactive) |
| O=C1NCCN1/N=C/c1c(Cl)nc2n1CCS2 | 106% (inactive) |
| CC(=O)N1N=C(c2ccc(Cl)cc2)CC1c1cn(-c2ccccc2)nc1-c1ccc([N+](=O)[O-])cc1 (stereo not given) | 101% (inactive) |
| Cc1c([C@H](C(Cl)Cl)[C@H](O)[C@H]2C[C@H](C)C(=O)O2)ccc2c1C(=O)[C@H]1[C@H]2C[C@@H](Br)[C@@]23O[C@@H](CO[C@H]2O)CC13C (stereo not given in full) | 20.3% (inactive) |
| CCCCCC(=C/c1ccccc1)/C=N/N=C(N)N | 44.6% (inactive) |
| COc1cc2oc(-c3ccc(NC(=O)c4ccccc4)cc3)cc(=O)c2c(OC)c1OC | 82.4% (inactive) |

| SMILES | growth |
| --- | --- |
| N#Cc1c(N)nc(Nc2nc3ccccc3[nH]2)nc1-c1ccc(Cl)cc1 | 101% (inactive) |
| COc1cc(N)c2nccc(C)c2c1OC | 115% (inactive) |
| Cc1ccc(C(=O)NN)cc1 | 101% (inactive) |
| COc1cc(OC)c2c(=O)cc(-c3ccccc3)oc2c1 | 106% (inactive) |
| C/C=C(/C)C(=O)OC1C=C(CO)C(=O)C(OC(=O)/C(C)=C\C)C1C(C)C (stereo not given) | -66.3% (active) |
| Cc1nn(-c2ccccc2)c(N)c1N=C1NC(=O)/C(=C/c2ccc(Cl)cc2)S1 | 78.2% (inactive) |
| COCC(=O)NNc1[nH]c(-c2ccc(OC)cc2)cc1C#N | 100% (inactive) |
| Cc1ncc(C(=O)Nc2ccc(CN3CCN(C)CC3)c(C(F)(F)F)c2)cc1C#Cc1cnc(NC2CC2)c2ncccc12 | -70.8% (active) |
| CCCOC(=O)c1c(C)n(C)c2scc[n+]12 | 29% (inactive) |
| Cc1ccc2c(O)c(O)cc(NC(C)CCCN)c2n1 (stereo not given) | 20.7% (inactive) |
| CC(=O)N(N=O)c1ccc([N+](=O)[O-])cc1Cl | 34% (inactive) |
| Cc1ccc2c(c1)C(=O)CCS2 | 100% (inactive) |
| O=C(O)/C(Br)=C/c1c[nH]c2ccc(Br)cc12 | 99.6% (inactive) |
| COc1ccc(-n2nnnc2-c2cn[nH]c2C(F)(F)F)cc1 | 128% (inactive) |
| COc1ccc(C2C3(C#N)C(N)=NC(=C(C#N)C#N)C23C#N)cc1OC (stereo not given) | 104% (inactive) |
| CCOC(=O)c1cc(-c2ccc(OC)cc2)[nH]c1NNC(=O)CCOC | 114% (inactive) |
| O=C(NCCCl)Nc1nccnc1OCc1ccc(F)cc1 | 97.2% (inactive) |
| CC1=C(C)C(=O)C(C(C)C2=C(C)C(=O)C(C)=C(C)C2=O)=C(C)C1=O | 84.6% (inactive) |
| COc1cc(NC(C)CCCN)c2nccc(C)c2c1OC (stereo not given) | 51.8% (inactive) |
| COc1cc2c(c(OC)c1OC)C(=O)CC(c1cccc(C(=O)Nc3cccc(Br)c3)c1)O2 (stereo not given) | 97% (inactive) |

system: NCI-H226 lung; assay: as above; settings: 10 µM unless noted

| SMILES | growth |
| --- | --- |
| COc1cc(NC(=O)CSc2nc3ccc(Cl)cc3c(=O)n2-c2ccc(F)cc2)cc(OC)c1OC | 83.2% (inactive) |
| Cc1ccc(C(=O)Nc2ccc(CN3CCN(C)CC3)c(C(F)(F)F)c2)cc1C#Cc1cnc(N)c2ccc(F)cc12 | -45.5% (active) |
| FC(F)(F)c1cccc(-c2[nH]ncc2-c2nnnn2-c2ccccc2)c1 | 76.2% (inactive) |
| COc1cc(CCNc2cnc3cc(N)cc(N)c3n2)cc(OC)c1 | 99.4% (inactive) |
| CCOC(=O)CNS(=O)(=O)CC(=O)c1ccccc1 | 101% (inactive) |
| O=C(Nc1ccc(Cl)cn1)C1(c2ccccc2)CCCCC1 | 103% (inactive) |
| Brc1c(-c2ccncc2)nc2n1CCS2 | 93.4% (inactive) |
| O=C(Nc1cccc(Cn2c(=O)[nH]c3ccc(Oc4ncccn4)cc3c2=O)c1)c1ccc(Cl)cc1 | 34.6% (inactive) |
| CC(=O)c1cc(Nc2cc(C)nc(N)n2)cc(C(C)=O)c1 | 101% (inactive) |
| O=C(Nc1cccc(Cn2c(=O)[nH]c3ccc(Oc4ncccn4)cc3c2=O)c1)c1cc(Cl)cc(Cl)c1 | 44.2% (inactive) |
| C=C1CCC2C3(C)COC(c4ccccc4)OC3CCC2(C)C1C/C=C1/C(=O)OCC1O (stereo not given) | 92.2% (inactive) |
| CC(C)(C)OC(=O)N1C/C(=C\c2ccccc2)C(=O)/C(=C/c2ccccc2)C1 | 81.6% (inactive) |
| Nc1cc(N)c2nc(-c3ccccc3)c(NCCc3ccc(Cl)c(Cl)c3)nc2c1 | -76.2% (active) |
| O=C(Nn1cnc2ccccc21)N1CCCC1 | 105% (inactive) |
| O=C(Nc1cccc(Cn2c(=O)[nH]c3ccc(Oc4ncccn4)cc3c2=O)c1)c1cccc(F)c1 | 74.1% (inactive) |
| O=C1NCCN1/N=C/c1c(Cl)nc2n1CCS2 | 151% (inactive) |
| CC(=O)N1N=C(c2ccc(Cl)cc2)CC1c1cn(-c2ccccc2)nc1-c1ccc([N+](=O)[O-])cc1 (stereo not given) | 93.6% (inactive) |
| Cc1c([C@H](C(Cl)Cl)[C@H](O)[C@H]2C[C@H](C)C(=O)O2)ccc2c1C(=O)[C@H]1[C@H]2C[C@@H](Br)[C@@]23O[C@@H](CO[C@H]2O)CC13C (stereo not given in full) | 42.9% (inactive) |
| CCCCCC(=C/c1ccccc1)/C=N/N=C(N)N | 66% (inactive) |
| COc1cc2oc(-c3ccc(NC(=O)c4ccccc4)cc3)cc(=O)c2c(OC)c1OC | 85.4% (inactive) |

| SMILES | growth |
| --- | --- |
| N#Cc1c(N)nc(Nc2nc3ccccc3[nH]2)nc1-c1ccc(Cl)cc1 | 81.2% (inactive) |
| COc1cc(N)c2nccc(C)c2c1OC | 101% (inactive) |
| Cc1ccc(C(=O)NN)cc1 | 109% (inactive) |
| COc1cc(OC)c2c(=O)cc(-c3ccccc3)oc2c1 | 101% (inactive) |
| C/C=C(/C)C(=O)OC1C=C(CO)C(=O)C(OC(=O)/C(C)=C\C)C1C(C)C (stereo not given) | -0.591% (active) |
| Cc1nn(-c2ccccc2)c(N)c1N=C1NC(=O)/C(=C/c2ccc(Cl)cc2)S1 | 83.5% (inactive) |
| COCC(=O)NNc1[nH]c(-c2ccc(OC)cc2)cc1C#N | 106% (inactive) |
| Cc1ncc(C(=O)Nc2ccc(CN3CCN(C)CC3)c(C(F)(F)F)c2)cc1C#Cc1cnc(NC2CC2)c2ncccc12 | 39.7% (inactive) |
| CCCOC(=O)c1c(C)n(C)c2scc[n+]12 | 87.2% (inactive) |
| Cc1ccc2c(O)c(O)cc(NC(C)CCCN)c2n1 (stereo not given) | 111% (inactive) |
| CC(=O)N(N=O)c1ccc([N+](=O)[O-])cc1Cl | 68.3% (inactive) |
| Cc1ccc2c(c1)C(=O)CCS2 | 101% (inactive) |
| O=C(O)/C(Br)=C/c1c[nH]c2ccc(Br)cc12 | 108% (inactive) |
| COc1ccc(-n2nnnc2-c2cn[nH]c2C(F)(F)F)cc1 | 91% (inactive) |
| COc1ccc(C2C3(C#N)C(N)=NC(=C(C#N)C#N)C23C#N)cc1OC (stereo not given) | 109% (inactive) |
| CCOC(=O)c1cc(-c2ccc(OC)cc2)[nH]c1NNC(=O)CCOC | 105% (inactive) |
| O=C(NCCCl)Nc1nccnc1OCc1ccc(F)cc1 | 100% (inactive) |
| CC1=C(C)C(=O)C(C(C)C2=C(C)C(=O)C(C)=C(C)C2=O)=C(C)C1=O | 124% (inactive) |
| COc1cc(NC(C)CCCN)c2nccc(C)c2c1OC (stereo not given) | 97.2% (inactive) |
| COc1cc2c(c(OC)c1OC)C(=O)CC(c1cccc(C(=O)Nc3cccc(Br)c3)c1)O2 (stereo not given) | 85.1% (inactive) |
